These results are taken from PubChem BioAssay (NCI).

Structures are written as SMILES. “And” between values parts separate entries of the source, which are not always exact repeats. Equal entries are not always repeated. This is part of a sample that, as a whole, favours compounds with a hit. Of some 83,000 tested, about 20% had one in any assay.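 Interpretation: 100, growth as untreated; towards 0, rising growth inhibition; 0, no net growth; 0 to -100, cell death. Compounds scoring below 10 were considered active.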 The source made the active and inactive calls.

The assay concerns MDA-MB-468 breast. The assay can be described thus: NCI-60 one-dose screen, 48 h (100 = growth as untreated, 0 = no growth, -100 = all killed). The settings on record: 10 µM unless noted.
With `CCCN=C1NC(=O)/C(=C/c2nc(-c3ccc(OC)cc3)n3ccccc23)S1`, the growth is 101% (inactive).

As to `Clc1nc(-c2cccnc2)nc2sc3c(c12)CCCCCC3`, the growth was 95.1% (inactive).

`Cc1nn(-c2ccccc2)c2nc3c(nc12)C1=NCCN1C(c1ccc(Cl)cc1)N3` (stereo unspecified): the growth is 48.2% (inactive).

With `Cc1cc(Br)c(C)cc1Br`, the growth was 92.2% (inactive).

With `Cc1ccc(/C=C2\SC(=S)N(c3ccc(F)cc3)C2=O)o1`, the growth is 69.6% (inactive).

Turning to `CC(C)CCSc1nc(Nc2ccccc2)c(C#N)c(-c2ccc(F)cc2)n1`, the growth was 60.6% (inactive). Under `c1cc(C2=N[C@@H]3c4ccccc4C[C@@H]3O2)nc(C2=N[C@@H]3c4ccccc4C[C@@H]3O2)c1` stands 95.8% (inactive); under `C[C@H]1[C@H](C)CC[C@]2(C(=O)OCCOCCOCC[P+](c3ccccc3)(c3ccccc3)c3ccccc3)CC[C@]3(C)C(=CC[C@@H]4[C@@]5(C)CC[C@H](OC(=O)C(Cl)Cl)C(C)(C)[C@@H]5CC[C@]43C)[C@H]12`, -21.5% (active). Under `CC(=O)NCc1cc(C)c(C)cc1C` stands 93.4% (inactive).

As to `CN1CCN(C(=S)SCCCCOc2cc(=O)oc3ccccc23)CC1`, the growth is 56.3% (inactive). With `CN(C)CCNC(=O)c1ccc(-c2nc3ccc4[nH]ncc4c3c3c2CCC3)cc1`, the growth is -55.3% (active).

For the molecule `CCN(CC)CCC(CNc1c(C)cnc2cc(Cl)ccc12)c1ccc(Cl)cc1` (stereo unspecified), the growth is 19.3% (inactive). For the molecule `CCOC(=O)c1cn2c3c(cc(C)cc3c1=O)C(=O)/C(=C/c1ccccc1)C2`, the growth is 84.6% (inactive).

Turning to `Cc1ccc(C2=Nc3c(N)ncnc3NC(c3cccc(Nc4ccnc5cc(C(F)(F)F)ccc45)c3)C2)cc1` (stereo unspecified), the growth is 24.8% (inactive). On to `C#CCC(C(=O)OCC)C(=O)OCC`, for which the growth was 108% (inactive). For the molecule `Cc1nn(-c2ccc(Cl)cc2)c2ncnc(N/N=C/c3ccccc3O)c12`, the growth was -30.8% (active) and -12.1% (active). Under `C#C[C@]1(O)CC[C@H]2[C@@H]3CC=C4c5sc(N6CCN(C)CC6)nc5CC[C@]4(C)[C@H]3CC[C@@]21C` stands 47.6% (inactive); under `C[Se]C(=O)CC1=C2C=C(F)C=CC2/C(=C\c2ccc(S(C)=O)cc2)C1C` (stereo unspecified), -46.2% (active); under `O=C(NC(=S)Nc1ccc(Cl)cc1)c1ccccc1`, -37% (active). Under `O=C(Nn1c(NCC(=O)N2c3ccccc3Sc3ccccc32)nnc1-c1ccc(O)cc1)c1ccccc1` stands 104% (inactive).

As for `COc1cc2nc3cc([N+](=O)[O-])ccc3c(Cl)c2cc1OC`, the growth is 10.7% (inactive). With `Fc1ccc(/C=C/[C@@H]2C[C@@H](F)CCO2)cc1`, the growth is 84% (inactive).

On to `Cn1ccnc1C(=O)/C=C/c1ccc(C(=O)Nc2ccccc2O)cc1`, for which the growth was -3.85% (active). Take `COc1cc2c(cc1OC)C(CC1(O)CCCCC1)N(S(=O)(=O)c1ccc(C)cc1)CC2` (stereo unspecified): the growth was 44.4% [100 µM] (inactive). As to `COc1ccc(-c2cnc3ccnn3c2-c2cc(OC)c(OC)c(OC)c2)cc1`, the growth was 2.83% (active). As for `CC(C)c1ccc(C(=O)OC2CCCC2)cc1`, the figure is 106% (inactive).
